Measured values: PubChem BioAssay AID1963319 (National Center for Advancing Translational Sciences (NCATS), 2024)
Screen size: about 1,300 compounds; about 120 (9.2%) were called active. Not shown: some 35% with an inconclusive outcome. Calls follow the shape of the dose curve; as a rule, active = well fitted activation curve with a large enough effect; inconclusive = small, poorly fitted or top-dose-only effect; inactive = flat fitted curve, though single readings scatter. The list is a sample of the results.

target: Luciferin 4-monooxygenase (Photinus pyralis) (UniProt P08659); test: Firefly luciferase (FLuc-C-HiBiT) SDR gain of signal screen - plus ATP; details: purified FLuc-C-HiBiT + ATP, HiBiT complementation luminescence; series mostly up to 32.7 µM; activation (gain of signal): at the top concentration;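 also: signal reports ligand binding via conformational change of the enzyme rather than luciferase catalysis; nearly all actives have a fitted effect of over 55% in size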; as to activation (gain of signal): % of control where 0% means no effect
Text: PI: James Inglese Ph.D. National Center for Advancing Translational Sciences (NCATS), National Institute of Health (NIH), Maryland Discovery and optimization of novel protein-binding ligands underlies many of the methods and applications of biology, drug discovery, clinical diagnostics, and environmental toxicology. Assays for detecting the interaction of, for example, a molecule with a macromolecular target also referred to here as the target of interest (TOI) is dependent on a compatible output technology. Depending on the nature and knowledge surrounding the TOI, whether a receptor, enzyme, regulatory subunit or scaffold, or a sequence-defined nucleic acid folded into a complex tertiary structure, assay strategies can vary widely. Here we exploit ligand-biased changes in the structural dynamics of the target protein to control reporter alpha complementation allowing a non-competitive, non-functional, non-separation measure of ligand-target interaction. […] Using a chemical library of >1,200 compounds enriched for scaffolds known to be associated with the inhibition of firefly luciferase (FLuc) activity (PubChem AIDs 2309) we first illustrate and compare the Structural Dynamics Response (SDR) assay vs. the standard functional FLuc enzyme assay (2). Secondly, we show the specificity and sensitivity of the SDR for the Abelson tyrosine kinase (ABL1) compared to the serine/threonine protein kinase A, using an enriched chemical library of 128 compounds selected, in part, for activity annotated with ABL1 kinase activity using the Pharos database (3). References: (1) A. S. Dixon et al., NanoLuc Complementation Reporter Optimized for Accurate Measurement of Protein Interactions in Cells. ACS Chem Biol 11, 400-408 (2016). […] Chemistry & Biology, 19, 1060 - 1072 (2012). (3) K. J. Kelleher et al., Pharos 2023: an integrated resource for the understudied human proteome. Nucleic Acids Res 51, D1405-D1416 (2023).
1. Reagent. Dispense 4 uL FLuc-C-HiBiT enzyme-buffer solution per well at a final enzyme concentration of 10 nM with or without 10 uM ATP into columns 2-48 of white, solid bottom medium bind 1536-well plates (Greiner Bio-One) by BioRaptr 2. Dispense respective buffer without enzyme at 4 uL/well in column 1 of assay plates. 2. Compounds. Library compounds and PTC124 control added at 23 nL per well, transfer by Pin Tool. 3. Incubation. Incubate enzyme and compounds at room temperature for >30 min, protect from light. 4. Reagent. (SDR assay) Add 3 uL/well of Nano-Glo HiBiT reagent (Promega) to assay plates for SDR assay with ATP. 5. Incubation. Incubate enzyme and substrate or detection reagent at room temperature for 5-10 min, protect from light. 6. Detector. HiBiT SDR assay measured using CCD-based camera (ViewLux) with settings as follows: Exposure, 1 sec; Gain, High; Speed, Slow; Binning, 2X. REFERENCES: Inglese J, Shamu CE and Guy RK, Reporting data from high throughput screening of small molecule libraries, Nature Chemical Biology, 2007, 3(8): 438-441. doi.org/10.1038/nchembio0807-438.
Potency is read from the fitted curve at half-maximal effect.

Sequence of Luciferin 4-monooxygenase (Photinus pyralis) (P08659 whole entry, looked up): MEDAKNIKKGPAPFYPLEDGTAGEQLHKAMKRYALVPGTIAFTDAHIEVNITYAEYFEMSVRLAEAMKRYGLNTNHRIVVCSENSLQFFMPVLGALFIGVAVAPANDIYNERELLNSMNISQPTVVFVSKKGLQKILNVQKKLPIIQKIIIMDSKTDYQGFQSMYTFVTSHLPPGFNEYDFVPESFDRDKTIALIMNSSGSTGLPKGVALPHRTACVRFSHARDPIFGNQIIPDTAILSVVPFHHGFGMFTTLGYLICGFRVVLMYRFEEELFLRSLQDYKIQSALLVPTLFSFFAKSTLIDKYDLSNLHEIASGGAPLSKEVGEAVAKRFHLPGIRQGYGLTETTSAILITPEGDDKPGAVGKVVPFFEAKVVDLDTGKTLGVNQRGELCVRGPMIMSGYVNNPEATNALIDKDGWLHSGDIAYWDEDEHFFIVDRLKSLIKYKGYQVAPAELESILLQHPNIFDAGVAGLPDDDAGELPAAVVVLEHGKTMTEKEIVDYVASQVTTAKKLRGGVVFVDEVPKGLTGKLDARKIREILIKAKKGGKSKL

Activation (gain of signal), inactive:
Cc1cccc(-c2cccc(NC(=O)C3CCCN(C(=O)CC(F)(F)F)C3)c2)c1 (centres undefined) 14.3%
COc1ccc(CC(=O)Nc2ccc(-c3nc4ccccc4s3)c(C)c2)cc1 8.15%
COc1cc(F)ccc1-c1ccc(COc2ccc3c(cnn3CCC(=O)O)c2)cc1 10.6% [at 49.3 µM]
O=C(/C=C/c1ccccc1)Nc1cc(-c2nc3cc(Cl)ccc3o2)ccc1Cl 9.6%
CC(C)C(=O)Nc1cc(-c2nc3ccccc3s2)ccc1Cl 8.2%
Oc1ccc(-c2nc(C3CC3)nc3c2CCN(Cc2cccc(F)c2)CC3)cc1 5.44%
Cc1cc(C)n(CCC(=O)N2CCC(Cc3noc(C4CC4)n3)C2)n1 (centres undefined) 6.83%
Cc1nn(-c2ccc(C(C)C)cc2)c(C)c1[C@@H]1C=C[C@@H](NC(=O)CC2(CC(=O)O)CCCC2)C1 12.4%
CC(=O)c1nn(-c2ccc(OC(F)(F)F)cc2)nc1Nc1ccccc1 16.2%
Cc1ccc(-c2nc(C(=O)N(C)Cc3ccccc3)no2)cc1 14.4%
OC1(CN2CCCCC2)CCN(c2nc3ccccc3s2)C1 (centres undefined) 13.2%
Cc1ccc(-c2nnc(SCc3ccccc3C)o2)cc1 12%
Cc1cccc(C(=O)Nc2ccc(-c3nc4ccccc4s3)c(C)c2)c1 15.5%
CCc1cccc(NC(=O)c2cc(-c3ccccc3)n[nH]2)c1 15.8%
O=C(Nc1ccccc1)c1nc2c(o1)CCN(Cc1cccc(Cl)c1)CC2 15% [at 49.3 µM]
CN1CCN(C[C@@H]2CN(C(=O)CCCc3ccccc3)C[C@@H]2CO)CC1 7.28%
CN1c2cc(C(=O)Nc3ccccc3)ccc2C(=O)N2CCCCCC21 (centres undefined) 15.6%
CC(=O)Nc1ccc(NC(=O)CCCc2nc(-c3ccc(C(C)(C)C)cc3)no2)cc1 17.7%
CC(=O)Oc1ccccc1C(=O)Nc1ccc(-c2nc3ccc(C)cc3s2)cc1 12.8%
Cc1nn(-c2ccc(C(C)C)cc2)c(C)c1[C@@H]1C=C[C@@H](NC(=O)Nc2ccccc2)C1 15.3% [at 49.3 µM]
C[S+](=O)([O-])CCn1ncc2cc(OCc3cccc(-c4ccccc4)c3)ccc21 11.7% [at 49.3 µM]
COc1ccc(-c2cc(N3CCCC(NC(=O)c4ccsc4)C3)n[nH]2)cc1 (centres undefined) 13.6%
CC(=O)c1ccc(NC(=O)CSc2nnc(NC(=O)Nc3ccccc3)s2)cc1 12%
Cc1ccc(Cl)cc1-n1ncc2c(N3CCC(C(N)=O)CC3)ncnc21 7.56%
COc1ccccc1OC1(C(=O)O)CCN(c2ncnc3nc[nH]c23)CC1 10.2%
Cc1nn(-c2ccc(C(C)C)cc2)c(C)c1[C@@H]1C=C[C@@H](NC(=S)NCC(C)C)C1 11.9% [at 49.3 µM]
O=C(NC1CCN(c2cc(-c3ccc(F)cc3)[nH]n2)C1)c1cc2ccccc2[nH]1 (centres undefined) 10.8%
Cc1ccc(Nc2c(-c3ccc(N(C)C)cc3)nc3nc[nH]n23)cc1 13.4%
CNc1nc(C(=O)NCc2ccc3[nH]c(-c4ccc(F)cc4)c(C)c3c2)cs1 8.35%
Cc1nn(-c2ccc(C(C)(C)C)cc2)c(C)c1[C@@H]1C=C[C@@H](NC(=O)c2ccco2)C1 9.65% [at 49.3 µM]
COc1cccc(-c2nc3ccc(-c4ccc5c(c4)OCO5)cc3o2)c1OC 18.1%
COc1ccc(-c2nc3ccccc3s2)cc1NC(=O)COc1ccccc1C 6.09%
Cc1ccc(C(=O)Nc2ccc(-c3nc4ccccc4s3)c(O)c2)cc1 7.6%
OCCN1CCN(c2nc(N3CCCCC3)c3cnn(-c4ccc(Cl)cc4)c3n2)CC1 8.75%
Cc1ccc2cc(CN3CCN(CC(N)=O)CC3)c(-c3cccs3)nc2c1 11.7%
Fc1ccc(Nc2nc(-c3ccccc3F)no2)cc1 17.1%
OCc1cccc(-c2cc3c(cn2)CN(Cc2ccccc2)CCN3)c1 11.4% [at 49.3 µM]
O=C(COc1ccc(Cl)cc1)Nc1ccc(-c2nc3cc(Cl)ccc3o2)c(O)c1 9.32%
Oc1cccc(-c2cc3c(cn2)CN(Cc2cccnc2)CCN3)c1 12.9% [at 49.3 µM]
O=C(CSc1ccc(F)cc1)Nc1ccccc1-c1nc2ccccc2s1 8.51%

Potency, active:
OCC1CCCN(c2ncnc3c2cnn3-c2ccccc2)C1 (centres undefined) 0.785 µM
COc1ccc(C(=O)Nc2onc3c2CCCC3)cc1 3.94 µM
CCOC(=O)C1CCN(C(=O)c2cccc3c2CCN3C(=O)Nc2ccccc2)CC1 3.13 µM
CCNC(=O)C1C(c2cccc(NC(=O)c3ccc(OC)cc3)c2)OC(=O)N1Cc1ccc(C)cc1 (centres undefined) 3.94 µM
